# Measurements published in the supplement of paper PMC8728848.
# This is one part of a sample in which the strongest signals are shown more often than they occur.
# Legend:
# Test in all cases: glycan array binding signal (z-score within array); higher = stronger binding
# Conditions in all cases: glycan notation: IUPAC condensed, linker removed; mutation: R74S
# [1] = molecular target: Gal(b1-4)GlcNAc(b1-3)Gal(b1-4)GlcNAc(b1-3)Gal(b1-4)GlcNAc(b1-3)Gal(b1-4)GlcNAc(b1-2)Man(a1-3)[Gal(b1-4)GlcNAc(b1-3)Gal(b1-4)GlcNAc(b1-3)Gal(b1-4)GlcNAc(b1-3)Gal(b1-4)GlcNAc(b1-2)Man(a1-6)]Man(b1-4)GlcNAc(b1-4)[Fuc(a1-6)]GlcNAc
# Method in brief: (§1)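 From the Consortium for Functional Glycomics database, 3228 arrays were curated, keeping only those whose protein sequence was available. Binding is given as a within-array Z-score averaged across arrays sharing a protein sequence and across linkers. Negative Z-scores can be read as non-binding.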
# [2] = molecular target: Gal(b1-4)GlcNAc(b1-3)Gal(b1-4)GlcNAc(b1-3)Gal(b1-4)GlcNAc(b1-3)Gal(b1-4)GlcNAc(b1-2)[Gal(b1-4)GlcNAc(b1-3)Gal(b1-4)GlcNAc(b1-3)Gal(b1-4)GlcNAc(b1-3)Gal(b1-4)GlcNAc(b1-6)]Man(a1-6)[Gal(b1-4)GlcNAc(b1-3)Gal(b1-4)GlcNAc(b1-3)Gal(b1-4)GlcNAc(b1-3)Gal(b1-4)GlcNAc(b1-2)Man(a1-3)]Man(b1-4)GlcNAc(b1-4)[Fuc(a1-6)]GlcNAc
# Method in brief: as §1
# [3] = molecular target: Gal(b1-4)GlcNAc(b1-3)Gal(b1-4)GlcNAc(b1-3)Gal(b1-4)GlcNAc(b1-3)Gal(b1-4)GlcNAc(b1-3)Gal(b1-4)GlcNAc(b1-2)Man(a1-3)[Gal(b1-4)GlcNAc(b1-3)Gal(b1-4)GlcNAc(b1-3)Gal(b1-4)GlcNAc(b1-3)Gal(b1-4)GlcNAc(b1-3)Gal(b1-4)GlcNAc(b1-2)Man(a1-6)]Man(b1-4)GlcNAc(b1-4)GlcNAc
# Method in brief: as §1
# [4] = molecular target: Gal(b1-4)GlcNAc(b1-3)Gal(b1-4)GlcNAc(b1-3)Gal(b1-4)GlcNAc(b1-3)Gal(b1-4)GlcNAc(b1-3)Gal(b1-4)GlcNAc(b1-2)Man(a1-3)[Gal(b1-4)GlcNAc(b1-3)Gal(b1-4)GlcNAc(b1-3)Gal(b1-4)GlcNAc(b1-3)Gal(b1-4)GlcNAc(b1-3)Gal(b1-4)GlcNAc(b1-2)Man(a1-6)]Man(b1-4)GlcNAc(b1-4)[Fuc(a1-6)]GlcNAc
# Method in brief: as §1
# [5] = molecular target: Gal(b1-4)GlcNAc(b1-3)Gal(b1-4)GlcNAc(b1-3)Gal(b1-4)GlcNAc(b1-3)Gal(b1-4)GlcNAc(b1-3)Gal(b1-4)GlcNAc(b1-2)[Gal(b1-4)GlcNAc(b1-3)Gal(b1-4)GlcNAc(b1-3)Gal(b1-4)GlcNAc(b1-3)Gal(b1-4)GlcNAc(b1-3)Gal(b1-4)GlcNAc(b1-6)]Man(a1-6)[Gal(b1-4)GlcNAc(b1-3)Gal(b1-4)GlcNAc(b1-3)Gal(b1-4)GlcNAc(b1-3)Gal(b1-4)GlcNAc(b1-3)Gal(b1-4)GlcNAc(b1-2)Man(a1-3)]Man(b1-4)GlcNAc(b1-4)[Fuc(a1-6)]GlcNAc
# Method in brief: as §1
# [6] = molecular target: GalNAc(b1-3)Gal(a1-4)Gal(b1-4)GlcNAc(b1-3)Gal(b1-4)Glc
# Method in brief: as §1
# [7] = molecular target: GalNAc(b1-3)Gal(a1-6)Gal(b1-4)Glc
# Method in brief: as §1
# [8] = molecular target: GalNAc(b1-4)GlcNAc(b1-3)GalNAc(b1-4)GlcNAc
# Method in brief: as §1
# [9] = molecular target: GlcNAc(b1-3)Fuc
# Method in brief: as §1
# [10] = molecular target: GlcNAc(b1-3)Gal(b1-4)GlcNAc(b1-3)Gal(b1-4)GlcNAc(b1-3)Gal(b1-4)GlcNAc(b1-2)Man(a1-3)[GlcNAc(b1-3)Gal(b1-4)GlcNAc(b1-3)Gal(b1-4)GlcNAc(b1-3)Gal(b1-4)GlcNAc(b1-2)Man(a1-6)]Man(b1-4)GlcNAc(b1-4)[Fuc(a1-6)]GlcNAc
# Method in brief: as §1
# [11] = molecular target: GlcNAc(b1-3)Gal(b1-4)GlcNAc(b1-3)Gal(b1-4)GlcNAc(b1-3)Gal(b1-4)GlcNAc(b1-3)Gal(b1-4)GlcNAc(b1-2)Man(a1-3)[GlcNAc(b1-3)Gal(b1-4)GlcNAc(b1-3)Gal(b1-4)GlcNAc(b1-3)Gal(b1-4)GlcNAc(b1-3)Gal(b1-4)GlcNAc(b1-2)Man(a1-6)]Man(b1-4)GlcNAc(b1-4)[Fuc(a1-6)]GlcNAc
# Method in brief: as §1
# [12] = molecular target: GlcNAc(b1-3)[GlcNAc(b1-6)]Gal(b1-4)GlcNAc
# Method in brief: as §1
# [13] = molecular target: GlcNAc(b1-4)GlcNAc
# Method in brief: as §1
# [14] = molecular target: GlcNAc(b1-4)GlcNAc(b1-4)GlcNAc(b1-4)GlcNAc(b1-4)GlcNAc
# Method in brief: as §1
# [15] = molecular target: Man(a1-2)Man(a1-6)[Man(a1-3)]Man(a1-6)[Man(a1-2)Man(a1-2)Man(a1-3)]Man
# Method in brief: as §1
# [16] = molecular target: Neu5Ac(a2-3)Gal(b1-3)GalNAc(b1-4)[Neu5Ac(a2-3)]Gal(b1-4)Glc
# Method in brief: as §1
# [17] = molecular target: Neu5Ac(a2-3)Gal(b1-3)GlcNAc(b1-3)GalNAc
# Method in brief: as §1
# [18] = molecular target: Neu5Ac(a2-3)Gal(b1-3)[GlcNAc(b1-6)]GalNAc
# Method in brief: as §1
# [19] = molecular target: Neu5Ac(a2-3)Gal(b1-4)GlcNAc
# Method in brief: as §1
# [20] = molecular target: Neu5Ac(a2-3)Gal(b1-4)GlcNAc(b1-2)Man
# Method in brief: as §1
# [21] = molecular target: Neu5Ac(a2-3)Gal(b1-4)GlcNAc(b1-2)Man(a1-3)[GlcNAc(b1-4)][Neu5Ac(a2-3)Gal(b1-4)GlcNAc(b1-2)Man(a1-6)]Man(b1-4)GlcNAc(b1-4)GlcNAc
# Method in brief: as §1
# [22] = molecular target: Neu5Ac(a2-6)Gal(b1-4)GlcNAc(b1-2)Man(a1-3)[Man(a1-6)]Man(b1-4)GlcNAc(b1-4)GlcNAc
# Method in brief: as §1
# [23] = molecular target: Neu5Ac(a2-6)Gal(b1-4)GlcNAc(b1-2)[Neu5Ac(a2-6)Gal(b1-4)GlcNAc(b1-4)]Man(a1-3)[GlcNAc(b1-4)][Neu5Ac(a2-6)Gal(b1-4)GlcNAc(b1-2)[Neu5Ac(a2-6)Gal(b1-4)GlcNAc(b1-6)]Man(a1-6)]Man(b1-4)GlcNAc(b1-4)GlcNAc
# Method in brief: as §1
# [24] = molecular target: Neu5Gc(a2-3)Gal(b1-4)GlcNAc(b1-3)Gal(b1-4)GlcNAc(b1-2)Man(a1-3)[Neu5Gc(a2-3)Gal(b1-4)GlcNAc(b1-3)Gal(b1-4)GlcNAc(b1-2)Man(a1-6)]Man(b1-4)GlcNAc(b1-4)GlcNAc
# Method in brief: as §1
# [25] = molecular target: Neu5Gc(a2-3)Gal(b1-4)[Fuc(a1-3)]GlcNAc
# Method in brief: as §1
binder,measurement,setting,value
Gal 7 (Homo sapiens) (protein) MSNVPHKSSLPEGIRPGTVLRIRGLVPPNASRFHVNLLCGEEGGSDAALHFNPRLDTSEVVFNSKEGGSWGREESGPGVPFGRGQPFEVLIIASDDGFKAVVGDAQYHHFRHRLPLARVRLVEVGGDVQLDSVRIF,glycan array binding signal (z-score),[1],4.17
same,glycan array binding signal (z-score),[2],4.03
same,glycan array binding signal (z-score),[3],7.44
same,glycan array binding signal (z-score),[4],4.13
same,glycan array binding signal (z-score),[5],4.35
same,glycan array binding signal (z-score),[6],-0.451
same,glycan array binding signal (z-score),[7],-0.396
same,glycan array binding signal (z-score),[8],0.573
same,glycan array binding signal (z-score),[9],0.85
same,glycan array binding signal (z-score),[10],4.14
same,glycan array binding signal (z-score),[11],2.87
same,glycan array binding signal (z-score),[12],-0.632
same,glycan array binding signal (z-score),[13],-0.382
same,glycan array binding signal (z-score),[14],-0.329
same,glycan array binding signal (z-score),[15],-0.26
same,glycan array binding signal (z-score),[16],-0.265
same,glycan array binding signal (z-score),[17],-0.585
same,glycan array binding signal (z-score),[18],-0.436
same,glycan array binding signal (z-score),[19],-0.58
same,glycan array binding signal (z-score),[20],0.603
same,glycan array binding signal (z-score),[21],-0.325
same,glycan array binding signal (z-score),[22],-0.264
same,glycan array binding signal (z-score),[23],-0.265
same,glycan array binding signal (z-score),[24],1.39
same,glycan array binding signal (z-score),[25],-0.084
